According to PubChem BioAssay (NCATS):
“And” between values parts separate entries of the source, which are not always exact repeats. Equal values may be shown once. Results filed as inconclusive are left out. The source made the active and inactive calls. Unless noted, calls follow the shape of the dose curve; as a rule, active = well fitted curve in the direction sought with a large enough effect; inconclusive = small, poorly fitted or top-dose-only effect, or another doubt; inactive = no such curve, though single readings can be large; an effect the other way counts as inactive or inconclusive.

Experiments:
[1] = tested on: Zika virus NS2B-NS3 protease; assay: Primary screen GU AMC qHTS for Zika virus inhibitors (AID 1347154);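 also: 0% = no-inhibitor control and -100% = no-enzyme control; nearly all actives have a fitted effect of over 70% in size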
How it was run: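 Fluorogenic AMC-substrate cleavage by noncovalent NS2B-NS3 protease complex (25 nM, pH 8.0 Tris buffer with Tween 20) followed for 15 minutes at room temperature (~20% conversion). Percent inhibition from ex340/em450 signal change, fitted by 4-parameter Hill equation.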

[2] = Primary qHTS for small molecule stabilizers of the endoplasmic reticulum resident proteome: Secreted ER Calcium Modulated Protein (SERCaMP) assay (AID 1508630); also: % is scaled to controls: 0 for no effect and ±100 for the full control effect
How it was run: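 GLuc-SERCaMP-expressing SH-SY5Y cells, pretreated 16 h with compound, are challenged with thapsigargin to empty ER calcium stores; after 4 h, coelenterazine is added directly to the medium and luminescence is imaged.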

[3] = AP1 Signaling Pathway (AID 357; active = well fitted curve in either direction with a large enough effect, not every such curve was filed as active;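 also: ME-180 reporter cells stimulated with EGF at its EC50 level; % is scaled to controls: 0 for no effect and ±100 for the full control effect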); conditions: ME-180 AP-1-bla reporter, EGF-induced, beta-lactamase ratio, 5 h; at 38 µM (top of the series)
How it was run: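 Read-out was the 460nm/530nm emission ratio (excitation 405nm) after CCF4 loading for 2.5 hours at room temperature. Cells carried an AP-1-driven beta-lactamase reporter, were stimulated with EC50 EGF plus compound for 5 hours, and AC50 values came from titrations.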

[4] = Stat Signaling Pathway (AID 446; active = well fitted curve in either direction with a large enough effect, not every such curve was filed as active;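 also: ME-180 cervical cancer cells given 40 pM IL-6 alongside compound; SIE-controlled beta-lactamase reporter measured as 460/530 nm FRET emission ratio; % is scaled to controls: 0 for no effect and ±100 for the full control effect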); conditions: ME-180 (cervical carcinoma) SIE beta-lactamase reporter, IL-6 stimulated, 5 h
How it was run: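 IL-6/STAT signaling read in ME-180 cells via an SIE beta-lactamase reporter. Stimulus was 40 pM IL-6 (its AC50) for 5 hrs, so both activation and inhibition register.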

[5] = molecular target: Glucocorticoid receptor (Homo sapiens) (UniProt P04150); assay: GR-GFP Redistribution (AID 450;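 active = compounds whose dose series gives a full or clear partial fitted curve of increased nuclear translocation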; also: potency is read from the fitted curve at half-maximal effect); conditions: U2OS GR-GFP nuclear translocation, laser cytometry, 2 h
Chain of Glucocorticoid receptor (Homo sapiens) (P04150 whole entry, looked up, the tested form may be a part): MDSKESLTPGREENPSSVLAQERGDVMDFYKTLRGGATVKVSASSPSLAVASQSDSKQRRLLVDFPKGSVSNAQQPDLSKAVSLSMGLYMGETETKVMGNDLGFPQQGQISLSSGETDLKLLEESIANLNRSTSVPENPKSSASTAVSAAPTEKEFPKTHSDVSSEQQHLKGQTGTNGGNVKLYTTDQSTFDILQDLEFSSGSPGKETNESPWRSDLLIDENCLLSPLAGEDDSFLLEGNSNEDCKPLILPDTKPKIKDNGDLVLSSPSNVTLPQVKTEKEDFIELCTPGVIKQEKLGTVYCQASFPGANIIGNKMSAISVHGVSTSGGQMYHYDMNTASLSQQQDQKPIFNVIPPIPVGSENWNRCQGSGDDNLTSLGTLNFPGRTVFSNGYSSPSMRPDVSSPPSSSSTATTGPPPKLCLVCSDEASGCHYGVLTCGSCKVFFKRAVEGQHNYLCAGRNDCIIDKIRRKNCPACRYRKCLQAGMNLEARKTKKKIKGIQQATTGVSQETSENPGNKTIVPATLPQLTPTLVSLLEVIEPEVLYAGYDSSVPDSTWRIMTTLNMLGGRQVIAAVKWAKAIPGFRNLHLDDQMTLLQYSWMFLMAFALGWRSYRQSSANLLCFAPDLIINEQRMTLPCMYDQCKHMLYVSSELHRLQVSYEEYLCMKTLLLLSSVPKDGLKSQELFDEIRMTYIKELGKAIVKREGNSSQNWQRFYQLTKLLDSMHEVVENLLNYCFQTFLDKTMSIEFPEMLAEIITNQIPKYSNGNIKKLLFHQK

[6] = molecular target: Glucocorticoid receptor (Homo sapiens) (UniProt P04150); assay: GR-EFC Redistribution (AID 451; calls by dose curve; also: potency is read from the fitted curve at half-maximal effect); conditions: CHO-K1 GR-EFC translocation, beta-gal luminescence, 2 h
How it was run: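 Translocation of GR-ED fusion to nuclear EA restores b-gal, read by luminescence after 1 h room-temperature detection. Engineered CHO-K1 biosensor cells, 1,000/well, exposed 2 h at 37 C to titrations up to 46 uM final.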

[7] = molecular target: Mitogen-activated protein kinase 10 (Mus musculus) (UniProt Q61831); assay: JNK3 AlphaScreen Assay (AID 530; active = well fitted curve in either direction with a large enough effect, not every such curve was filed as active;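 also: kinase came from lysate of stimulated human HepG2 cells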; also: potency is read from the fitted curve at half-maximal effect)
How it was run: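 Compound titrations were preincubated 15 minutes at room temperature with substrate, antibody and pre-activated JNK3-containing HepG2 lysate. Reactions were started with 10 uM ATP and stopped with EDTA-containing bead buffer for AlphaScreen detection.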

[8] = molecular target: 3',5'-cyclic-AMP phosphodiesterase 4B (Homo sapiens) (UniProt Q07343); assay: qHTS Assay for Inhibitors of PDE-IV (AID 607; active = well fitted activation curve with a large enough effect in the main read-out, with a control signal flat, not every such curve was filed as active; also: % of control where 0% means no effect)
Chain of 3',5'-cyclic-AMP phosphodiesterase 4B (Homo sapiens) (Q07343 whole entry, looked up): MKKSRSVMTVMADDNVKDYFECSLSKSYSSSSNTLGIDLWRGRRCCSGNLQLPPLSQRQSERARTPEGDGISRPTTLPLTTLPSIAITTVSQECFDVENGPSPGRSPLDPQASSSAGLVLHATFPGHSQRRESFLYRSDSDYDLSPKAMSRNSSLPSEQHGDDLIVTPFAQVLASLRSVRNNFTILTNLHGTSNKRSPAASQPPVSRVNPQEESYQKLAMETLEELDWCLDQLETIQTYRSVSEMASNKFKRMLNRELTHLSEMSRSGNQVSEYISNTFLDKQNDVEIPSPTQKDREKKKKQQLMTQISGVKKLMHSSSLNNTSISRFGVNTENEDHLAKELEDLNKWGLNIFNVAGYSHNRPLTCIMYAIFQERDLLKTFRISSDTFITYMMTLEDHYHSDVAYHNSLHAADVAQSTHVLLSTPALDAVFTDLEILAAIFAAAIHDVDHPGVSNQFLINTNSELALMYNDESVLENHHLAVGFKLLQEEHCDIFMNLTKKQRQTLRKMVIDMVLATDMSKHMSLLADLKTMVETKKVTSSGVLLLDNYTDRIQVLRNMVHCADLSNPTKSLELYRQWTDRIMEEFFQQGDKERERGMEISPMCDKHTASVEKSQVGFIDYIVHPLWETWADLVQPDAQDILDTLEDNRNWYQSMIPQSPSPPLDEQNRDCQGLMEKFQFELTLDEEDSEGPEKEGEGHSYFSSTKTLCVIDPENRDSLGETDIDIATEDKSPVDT
How it was run: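 Live HEK293 cells with a modified cyclic nucleotide-gated (CNG) channel report intracellular cAMP via membrane-potential dye fluorescence (ex 535/em 590 nm). Endogenous PDE-IV was targeted. Compounds were tested at up to 22.9 uM final; RO 20-1724 100 uM served as control.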

[9] = molecular target: Guanine nucleotide-binding protein G(i) subunit alpha-1 (Homo sapiens) (UniProt P63096); assay: qHTS Assay for Inhibitors of RGS12 GoLoco Motif Activity (Green Fluorophore) (AID 879);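 also: 0% = labeled peptide with Gαi1 and full inhibition = labeled peptide alone without protein; negative values mean loss of peptide binding seen as reduced polarization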
Chain of Guanine nucleotide-binding protein G(i) subunit alpha-1 (Homo sapiens) (P63096 whole entry, looked up): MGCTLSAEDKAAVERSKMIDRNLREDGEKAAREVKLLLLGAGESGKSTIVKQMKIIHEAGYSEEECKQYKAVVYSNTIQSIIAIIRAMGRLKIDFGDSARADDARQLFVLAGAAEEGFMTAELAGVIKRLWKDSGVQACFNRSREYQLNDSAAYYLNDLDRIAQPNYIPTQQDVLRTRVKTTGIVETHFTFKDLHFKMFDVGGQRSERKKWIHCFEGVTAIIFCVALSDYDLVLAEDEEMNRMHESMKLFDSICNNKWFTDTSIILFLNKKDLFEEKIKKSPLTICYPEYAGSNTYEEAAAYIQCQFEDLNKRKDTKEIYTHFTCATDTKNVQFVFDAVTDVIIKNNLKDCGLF
How it was run: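 Fluorescence polarization assay: 50 nM Gαi1 with 10 nM FITC-labeled RGS12 GoLoco peptide in 10 mM Tris pH 7.5, 150 mM NaCl, 0.1 mM GDP, 0.05% NP40, 10 min at room temperature with compound.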

[10] = molecular target: Cytochrome P450 3A4 (Homo sapiens) (UniProt P08684); assay: qHTS Assay for Activators of Cytochrome P450 3A4 (AID 885); also: nearly all actives have a fitted effect of over 65% in size
How it was run: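 Quantitative HTS format: compounds preincubated with 20nM human CYP3A4 and Luciferin-PPXE substrate at KM, reaction started by NADPH regeneration, stopped after 60 min, luciferase luminescence read 20 min later.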

[11] = molecular target: Cytochrome P450 2D6 (Homo sapiens) (UniProt P10635); assay: qHTS Assay for Inhibitors and Substrates of Cytochrome P450 2D6 (AID 891);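 also: luciferin methyl ether substrate demethylated by CYP2D6 with NADPH regeneration; % is scaled to controls: 0 for no effect and ±100 for the full control effect; nearly all actives have a fitted effect of over 60% in size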
How it was run: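 Human CYP2D6 (5 nM) with 30 uM Luciferin-ME EGE (at Km) in 100 mM KPO4, compound preincubated 10 min, then NADPH regeneration system for 60 min at room temperature. Luciferin read by luminescence; normalized to 1.43 uM quinidine.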

[12] = molecular target: Cytochrome P450 2C19 (Homo sapiens) (UniProt P33261); assay: qHTS Assay for Inhibitors and Substrates of Cytochrome P450 2C19 (AID 899); also: nearly all actives have a fitted effect of over 60% in size; also: potency is read from the fitted curve at half-maximal effect
Chain of Cytochrome P450 2C19 (Homo sapiens) (P33261 whole entry, looked up): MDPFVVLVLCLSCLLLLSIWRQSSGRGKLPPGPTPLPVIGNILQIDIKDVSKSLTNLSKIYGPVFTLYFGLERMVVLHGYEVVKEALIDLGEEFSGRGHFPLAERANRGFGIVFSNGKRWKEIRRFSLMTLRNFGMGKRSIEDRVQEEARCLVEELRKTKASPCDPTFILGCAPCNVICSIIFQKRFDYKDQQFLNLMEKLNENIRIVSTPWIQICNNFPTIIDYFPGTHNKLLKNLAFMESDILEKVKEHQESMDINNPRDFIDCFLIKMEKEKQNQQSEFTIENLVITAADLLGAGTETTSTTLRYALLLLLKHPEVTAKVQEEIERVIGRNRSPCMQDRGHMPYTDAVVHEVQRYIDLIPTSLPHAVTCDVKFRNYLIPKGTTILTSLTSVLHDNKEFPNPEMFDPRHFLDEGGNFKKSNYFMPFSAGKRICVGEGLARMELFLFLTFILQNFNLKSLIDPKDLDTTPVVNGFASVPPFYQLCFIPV
How it was run: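 5nM enzyme + 10uM Luciferin-H EGE (=KM), 50mM KPO4; cpd pin-transferred, 10 min 37C; NADPH regen, 60 min 37C; stopped w/ luciferin detection reagent, 20 min; luminescence. Normalized to 57uM ketoconazole (AC100).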

[13] = molecular target: Pyruvate kinase (Leishmania mexicana) (UniProt Q27686); assay: qHTS Validation Assay for Inhibitors of Leishmania Mexicana Pyruvate Kinase (AID 945);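 also: 0% = DMSO only neutral control wells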
Chain of Pyruvate kinase (Leishmania mexicana) (Q27686 2-499 E452W): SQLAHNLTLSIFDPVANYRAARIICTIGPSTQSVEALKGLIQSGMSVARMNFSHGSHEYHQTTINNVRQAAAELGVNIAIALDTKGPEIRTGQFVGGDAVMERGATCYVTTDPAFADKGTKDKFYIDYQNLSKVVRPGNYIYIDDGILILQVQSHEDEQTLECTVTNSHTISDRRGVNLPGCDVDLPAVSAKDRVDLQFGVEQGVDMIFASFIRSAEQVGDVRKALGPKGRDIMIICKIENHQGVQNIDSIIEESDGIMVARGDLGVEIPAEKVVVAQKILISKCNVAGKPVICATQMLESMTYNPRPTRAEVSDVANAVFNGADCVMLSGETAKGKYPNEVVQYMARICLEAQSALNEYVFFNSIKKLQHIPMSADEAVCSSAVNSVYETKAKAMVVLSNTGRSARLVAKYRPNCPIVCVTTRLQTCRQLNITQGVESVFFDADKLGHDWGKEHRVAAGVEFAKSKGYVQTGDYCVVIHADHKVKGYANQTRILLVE
How it was run: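 An endpoint luciferase assay: 0.2 nM LmPYK E451W turns over 0.5 mM PEP with 0.1 mM ADP for 1 h at room temperature, pH 7.2, before PKLight addition. Values are normalized to DMSO-only wells.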

[14] = molecular target: Alpha-galactosidase A (Homo sapiens) (UniProt P06280); assay: Counterscreen for Glucocerebrosidase Inhibitors: qHTS Assay for Human alpha-Galactosidase at pH 4.5 (AID 992); also: 0% is about no effect
Chain of Alpha-galactosidase A (Homo sapiens) (P06280 whole entry, looked up): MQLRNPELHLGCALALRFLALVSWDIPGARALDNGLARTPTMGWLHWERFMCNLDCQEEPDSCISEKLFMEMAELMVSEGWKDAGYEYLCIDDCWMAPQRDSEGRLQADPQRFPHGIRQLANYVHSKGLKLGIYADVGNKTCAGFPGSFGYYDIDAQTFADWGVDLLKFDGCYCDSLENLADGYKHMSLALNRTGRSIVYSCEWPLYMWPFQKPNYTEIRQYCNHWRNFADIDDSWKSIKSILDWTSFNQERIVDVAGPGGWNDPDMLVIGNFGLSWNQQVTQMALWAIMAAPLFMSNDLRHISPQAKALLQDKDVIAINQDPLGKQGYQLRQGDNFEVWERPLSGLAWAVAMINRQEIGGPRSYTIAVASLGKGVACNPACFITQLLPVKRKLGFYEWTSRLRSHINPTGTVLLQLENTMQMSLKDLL
How it was run: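 Read-out is 4-methylumbelliferone fluorescence (365 nm excitation, 440 nm emission) after a pH 10 NaOH/glycine stop. Reactions held 2 nM enzyme and 80 uM substrate at pH 4.5 for 20 min at room temperature.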

[15] = molecular target: alpha-glucosidase (Oryza sativa, rice) (UniProt Q653V4); assay: Counterscreen for Glucocerebrosidase Inhibitors: qHTS Assay for Rice alpha-Glucosidase at pH 5.0 (AID 997);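 also: 0% = full activity with enzyme and -100% = basal without enzyme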
How it was run: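 Rice alpha-glucosidase (4 nM final) with 400 uM 4-methylumbelliferyl-alpha-D-glucopyranoside in citrate buffer pH 5.0, 20 min at room temperature, stopped at pH 10; fluorescence 365/440 nm, compounds 0.7 nM–77 uM, AC50 from Hill fits.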

[16] = molecular target: DNA dC->dU-editing enzyme APOBEC-3G (Homo sapiens) (UniProt Q9HC16); assay: qHTS for inhibitors of Vif-A3G interactions: Validation (AID 588379); also: 0% is about no effect
Chain of DNA dC->dU-editing enzyme APOBEC-3G (Homo sapiens) (Q9HC16 whole entry, looked up): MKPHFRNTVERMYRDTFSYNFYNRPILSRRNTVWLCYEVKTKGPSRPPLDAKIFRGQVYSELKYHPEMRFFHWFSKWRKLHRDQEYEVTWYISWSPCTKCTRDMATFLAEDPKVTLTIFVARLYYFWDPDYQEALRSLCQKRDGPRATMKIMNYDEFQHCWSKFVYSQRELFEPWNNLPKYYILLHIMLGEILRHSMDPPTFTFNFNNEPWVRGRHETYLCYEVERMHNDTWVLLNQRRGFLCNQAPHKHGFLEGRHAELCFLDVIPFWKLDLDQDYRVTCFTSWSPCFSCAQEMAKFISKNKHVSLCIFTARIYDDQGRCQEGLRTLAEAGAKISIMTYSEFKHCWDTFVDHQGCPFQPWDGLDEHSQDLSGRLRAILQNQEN
How it was run: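 HeLa cells stably expressing Vif and A3G-eYFP, 700 cells/well, incubated overnight at 37 deg C, then exposed to compound overnight at 37 deg C. Inhibition of Vif-mediated degradation read as increased yellow fluorescence (Ex 488/Em 500-530) by laser-scanning cytometry.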

[17] = qHTS Assay for Lipid Storage Modulators (AID 1519; calls by dose curve); conditions: Drosophila S3 cells, BODIPY lipid droplet/cell ratio, laser cytometry, cells loaded with oleic acid; for activity change, negative = inhibition: at 57.5 µM (top of the series)
How it was run: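 Cells seeded at 5,000 per well were treated with compounds over a concentration series and loaded with oleic acid (400 uM, as added). Lipid droplet fluorescence (488 nm excitation, 500-530 nm channel) was read by laser-scanning cytometry and normalized to 20 uM Triacsin C.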

[18] = molecular target: Cytochrome P450 1A2 (Homo sapiens) (UniProt P05177); assay: p450-cyp1a2 (AID 410; calls by dose curve; also: potency is read from the fitted curve at half-maximal effect;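 as to activity change, negative = inhibition: -100% = full effect of reference inhibitor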)
Chain of Cytochrome P450 1A2 (Homo sapiens) (P05177 whole entry, looked up): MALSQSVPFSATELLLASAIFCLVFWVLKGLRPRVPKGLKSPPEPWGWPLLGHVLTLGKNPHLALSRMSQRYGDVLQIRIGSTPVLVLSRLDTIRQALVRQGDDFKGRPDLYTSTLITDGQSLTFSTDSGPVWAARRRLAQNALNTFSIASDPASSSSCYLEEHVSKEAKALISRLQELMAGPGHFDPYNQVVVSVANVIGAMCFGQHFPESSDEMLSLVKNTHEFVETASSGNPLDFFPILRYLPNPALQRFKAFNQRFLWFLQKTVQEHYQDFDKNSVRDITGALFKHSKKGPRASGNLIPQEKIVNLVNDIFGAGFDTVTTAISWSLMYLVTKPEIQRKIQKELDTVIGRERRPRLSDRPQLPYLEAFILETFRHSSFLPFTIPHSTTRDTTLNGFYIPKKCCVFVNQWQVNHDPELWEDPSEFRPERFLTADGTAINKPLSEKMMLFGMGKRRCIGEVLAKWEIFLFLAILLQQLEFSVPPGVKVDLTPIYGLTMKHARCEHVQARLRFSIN
How it was run: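 20nM CYP1A2 with 100uM Luciferin-ME (at Km) in 100mM KPO4; compound preincubated 10 min, NADPH regeneration added, 60 min at room temperature. Luciferin quantified by luminescence after detection reagent; normalized to 57 uM furafylline.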

[19] = molecular target: Ubiquitin carboxyl-terminal hydrolase 1 (Homo sapiens) (UniProt O94782); assay: Inhibitors of USP1/UAF1: Pilot qHTS (AID 504865); also: nearly all actives have a fitted effect of over 35% in size; also: potency is read from the fitted curve at half-maximal effect
Chain of Ubiquitin carboxyl-terminal hydrolase 1 (Homo sapiens) (O94782 whole entry, looked up): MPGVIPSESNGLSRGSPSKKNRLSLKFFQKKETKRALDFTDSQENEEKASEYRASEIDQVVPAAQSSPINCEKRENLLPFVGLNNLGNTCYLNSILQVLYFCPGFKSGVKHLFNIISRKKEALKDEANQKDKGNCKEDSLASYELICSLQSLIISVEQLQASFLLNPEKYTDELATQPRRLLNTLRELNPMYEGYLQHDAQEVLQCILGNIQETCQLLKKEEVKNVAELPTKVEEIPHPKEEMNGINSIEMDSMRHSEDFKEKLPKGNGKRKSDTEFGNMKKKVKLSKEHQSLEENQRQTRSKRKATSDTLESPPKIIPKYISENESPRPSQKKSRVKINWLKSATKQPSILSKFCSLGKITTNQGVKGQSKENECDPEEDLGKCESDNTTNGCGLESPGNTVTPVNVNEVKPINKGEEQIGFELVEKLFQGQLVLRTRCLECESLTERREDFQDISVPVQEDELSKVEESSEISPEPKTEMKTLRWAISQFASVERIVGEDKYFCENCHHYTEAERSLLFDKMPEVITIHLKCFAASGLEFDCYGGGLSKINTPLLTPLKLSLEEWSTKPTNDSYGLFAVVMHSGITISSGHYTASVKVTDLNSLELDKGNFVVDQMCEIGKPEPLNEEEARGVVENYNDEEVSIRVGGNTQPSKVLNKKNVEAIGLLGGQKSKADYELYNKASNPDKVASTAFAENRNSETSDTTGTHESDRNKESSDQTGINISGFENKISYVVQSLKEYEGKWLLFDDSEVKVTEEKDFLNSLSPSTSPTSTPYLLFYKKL
How it was run: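 Kinetic fluorescence assay: 1nM USP1/UAF1, 15 min compound preincubation, then 150nM Ub-Rho; 480/540 nm.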

[20] = NFAT Signaling Pathway (AID 444; active = well fitted curve in either direction with a large enough effect, not every such curve was filed as active;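 also: carbachol stimulus at about its EC50 of 1 µM final; % is scaled to controls: 0 for no effect and ±100 for the full control effect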); conditions: Jurkat NFAT-bla M1, carbachol, beta-lactamase ratio, 5 h; at 17.2 µM (top of the series)
How it was run: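 Read-out: CCF4 FRET ratio (460 nm/530 nm) after 1 h RT dye loading, used for %activity and AC50 from titration series. Cells: Jurkat NFAT-β-lactamase/M1 line, treated with compound plus 1 uM carbachol for 5 h, 37 °C.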

[21] = measured here: cell count channel max response
[22] = measured here: lipid channel max response

NC(C(=O)O)c1cc(O)c(Cl)c(O)c1 (centres undefined)
inactive: Potency [1] | Potency [2]

COC(=O)C1=C(C)NC(C)=C([N+](=O)[O-])[C@H]1c1ccccc1C(F)(F)F
active: Potency [12] 1.26 µM and 158 nM
inactive: activity change, negative = inhibition [3] -27.8% | activity, negative = inhibition ([4]; at 38 µM (top of the series)) 13.2% | Potency [5] > 46 µM | Potency [6] > 46 µM | Potency [7] | Potency [8] | outcome [9] | Potency [10] | Potency [11] | Potency [13] | outcome [14] | outcome [15] | Potency [16] | Potency [1] | Potency [2]

CC(=O)O[C@H](CC(=O)O)C[N+](C)(C)C
15%: max response [17, 21]
inactive: Potency [6] > 46 µM | Potency [7] | activity change, negative = inhibition [17] 5.24% | Potency [16] | Potency [1] | Potency [2]
18.1%: max response [17, 22]

CC[C@H](C)N(C)C(=O)c1cc2ccccc2c(-c2ccccc2Cl)n1
inactive: activity change, negative = inhibition [3] -18% | Potency [18] | activity, negative = inhibition ([4]; at 38 µM (top of the series)) 8.11% | Potency [7] | outcome [9] | Potency [10] | Potency [11] | Potency [12] | Potency [13] | outcome [14] | outcome [15] | Potency [16] | Potency [1] | Potency [2]

Nc1ncnc2c1ncn2[C@@H]1O[C@H](COP(=O)(O)OP(=O)(O)O)[C@@H](O)[C@H]1O
-2.57%: max response [17, 21]
2.42%: max response [17, 22]
inactive: activity change, negative = inhibition [17] 5.3% | Potency [19] | Potency [16] | Potency [1] | Potency [2]

O=C1CC[C@H](C(=O)O)N1
inactive: Potency [1] | Potency [2]

OC[C@@H]1O[C@@H](n2cnc3c(N[C@H]4CCC[C@@H]4O)ncnc32)[C@H](O)[C@H]1O
-18.9%: max response [17, 21]
-17.5%: max response [17, 22]
inactive: Potency [6] > 46 µM | Potency [7] | Potency [8] | activity change, negative = inhibition [17] 3.72% | Potency [19] | Potency [16] | Potency [1] | Potency [2]

CCOC(=O)C(CCc1ccccc1)NC1CCc2ccccc2N(CC(=O)O)C1=O (centres undefined)
inactive: activity change, negative = inhibition [17] 1.93% | Potency [19] | Potency [1] | Potency [2]
11.8%: max response [17, 21]
17.9%: max response [17, 22]

C[C@@H](C(=O)O)c1ccc(-c2ccccc2)c(F)c1
active: Potency [18] 10 µM | Potency [12] 631 nM
inactive: activity change, negative = inhibition [20] 3.63% | activity, negative = inhibition ([4]; at 17.2 µM (top of the series)) 1.05% | Potency [5] > 20.6 µM and > 46 µM | Potency [6] > 20.6 µM and > 46 µM | Potency [7] | Potency [8] | Potency [19] | Potency [16] | Potency [1] | Potency [2]

C=CC1=C(C)C2=NC1=CC1=NC(=CC3=NC(=CC4=NC(=C2)C(C)=C4CCC(=O)O)C(CCC(=O)O)=C3C)C(C=C)=C1C.[Zn]
-12%: max response [17, 22]
active: Potency [7] 0.794 µM [activator] | Potency [19] 44.7 µM
-8.49%: max response [17, 21]
inactive: Potency [8] | Potency [12] | activity change, negative = inhibition [17] -3.5% | Potency [16] | Potency [1] | Potency [2]

CCCCCCCCCC(=O)O[C@H](CC(=O)O)C[N+](C)(C)C
-1.87%: max response [17, 22]
inactive: Potency [7] | activity change, negative = inhibition [17] 3.92% | Potency [16] | Potency [1] | Potency [2]
-0.114%: max response [17, 21]

C[C@@H]1Nc2ccc(Cl)cc2S(=O)(=O)N1
inactive: Potency [5] > 46 µM | Potency [7] | Potency [8] | activity change, negative = inhibition [17] 6.73% | Potency [19] | Potency [16] | Potency [1] | Potency [2]
-1.71%: max response [17, 21]
3.08%: max response [17, 22]

CCOC(=O)[C@@]12C[C@@H]1/C(=N/O)c1ccccc1O2
active: Potency [18] 3.98 µM and 316 nM
inactive: activity change, negative = inhibition [3] -6.63% | activity, negative = inhibition ([4]; at 38 µM (top of the series)) -6.6% | Potency [5] > 46 µM | Potency [6] > 46 µM | Potency [7] | Potency [8] | outcome [9] | Potency [13] | outcome [14] | outcome [15] | Potency [19] | Potency [16] | Potency [1] | Potency [2]
